Source: PubChem BioAssay (Tox21)
Records with an inconclusive call do not appear. Calls of active or inactive are those of the source. Unless noted, calls follow the shape of the dose curve; as a rule, active = well fitted curve in the direction sought with a large enough effect in the repeat runs; inconclusive = weak or mixed curves; inactive = no such curve, though single readings can be large; an effect the other way counts as inactive or inconclusive.

What was measured:
[1] = qHTS RealTime-Glo MT Cell Viability Assay in HEK293 cells - 0 hour (AID 1224880); also: nearly all actives have a fitted effect of over 45% in size; also: potency is read from the fitted curve at half-maximal effect
How it was run: (§1)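 Nonlytic bioluminescent viability monitoring. HEK293 at 600 cells/well with reagent; 5 h settle; compound transfer by pintool; plates held at 37 C and read at set time points.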

[2] = A CellTox Green Cytotoxicity Assay to monitor cytotoxicity in HepG2 cells - 0 hour (AID 1224882); also: nearly all actives have a fitted effect of over 35% in size
How it was run: (§2)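 Real-time, homogeneous cytotoxicity readout: dead-cell DNA staining by CellTox Green in HepG2 monolayers, fluorescence measured at timed intervals up to 40 h of continuous compound exposure.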

[3] = A CellTox Green Cytotoxicity Assay to monitor cytotoxicity in HepG2 cells - 32 hour (AID 1224883); also: nearly all actives have a fitted effect of over 50% in size; also: potency is read from the fitted curve at half-maximal effect
How it was run: as §2

[4] = A CellTox Green Cytotoxicity Assay to monitor cytotoxicity in HEK293 cells - 8 hour (AID 1224884); also: nearly all actives have a fitted effect of over 35% in size
How it was run: (§3)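 Cytotoxicity was tracked continuously in HEK293 cells by a DNA-binding dye excluded from viable cells. Compounds were transferred in DMSO 5 h after seeding; fluorescence was recorded at intervals up to 40 h.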

[5] = qHTS RealTime-Glo MT Cell Viability Assay in HepG2 cells - 16 hour (AID 1224885); also: nearly all actives have a fitted effect of over 50% in size
How it was run: (§4)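 Cells + NanoLuc/prosubstrate dispensed (600 cells/well) → 5 h at 37 C/5% CO2 → compounds in DMSO transferred → 40 h incubation at 37 C, luminescence read at 0, 8, 16, 24, 32, 40 h.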

[6] = qHTS RealTime-Glo MT Cell Viability Assay in HEK293 cells - 24 hour (AID 1224886); also: nearly all actives have a fitted effect of over 50% in size; also: potency is read from the fitted curve at half-maximal effect
How it was run: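 Tox21 10K qHTS, HEK293, 600 cells/well, RealTime-Glo reagent co-dispensed with cells; 5 h preincubation, compound by pintool, 37 C, luminescence at 0–40 h.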

[7] = A CellTox Green Cytotoxicity Assay to monitor cytotoxicity in HEK293 cells - 16 hour (AID 1224888); also: nearly all actives have a fitted effect of over 35% in size
How it was run: as §3

[8] = qHTS RealTime-Glo MT Cell Viability Assay in HepG2 cells - 0 hour (AID 1224889); also: nearly all actives have a fitted effect of over 50% in size; also: potency is read from the fitted curve at half-maximal effect
How it was run: as §4

[9] = A CellTox Green Cytotoxicity Assay to monitor cytotoxicity in HepG2 cells - 8 hour (AID 1224890); also: nearly all actives have a fitted effect of over 45% in size
How it was run: as §2

[10] = qHTS assay to identify small molecule antagonists of the estrogen receptor alpha (ER-alpha) signaling pathway using the BG1 cell line in the presence of 0.1 nM 17-beta-estradiol - cell viability counter screen (AID 1259241); also: nearly all actives have a fitted effect of over 40% in size; also: potency is read from the fitted curve at half-maximal effect
How it was run: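 Estradiol-stimulated (0.1 nM) VM7Luc4E2 cells exposed to compounds 22 hr; viability measured by fluorescence of cleaved CellTiter-Fluor substrate after 30 min.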

[11] = biological target: Estrogen receptor (Homo sapiens) (UniProt P03372); test: qHTS assay to identify small molecule antagonists of the estrogen receptor alpha (ER-alpha) signaling pathway using the BG1 cell line in the presence of 0.1 nM 17-beta-estradiol (AID 1259244); also: nearly all actives have a fitted effect of over 50% in size; also: potency is read from the fitted curve at half-maximal effect
Sequence of Estrogen receptor (Homo sapiens) (P03372 whole entry, looked up): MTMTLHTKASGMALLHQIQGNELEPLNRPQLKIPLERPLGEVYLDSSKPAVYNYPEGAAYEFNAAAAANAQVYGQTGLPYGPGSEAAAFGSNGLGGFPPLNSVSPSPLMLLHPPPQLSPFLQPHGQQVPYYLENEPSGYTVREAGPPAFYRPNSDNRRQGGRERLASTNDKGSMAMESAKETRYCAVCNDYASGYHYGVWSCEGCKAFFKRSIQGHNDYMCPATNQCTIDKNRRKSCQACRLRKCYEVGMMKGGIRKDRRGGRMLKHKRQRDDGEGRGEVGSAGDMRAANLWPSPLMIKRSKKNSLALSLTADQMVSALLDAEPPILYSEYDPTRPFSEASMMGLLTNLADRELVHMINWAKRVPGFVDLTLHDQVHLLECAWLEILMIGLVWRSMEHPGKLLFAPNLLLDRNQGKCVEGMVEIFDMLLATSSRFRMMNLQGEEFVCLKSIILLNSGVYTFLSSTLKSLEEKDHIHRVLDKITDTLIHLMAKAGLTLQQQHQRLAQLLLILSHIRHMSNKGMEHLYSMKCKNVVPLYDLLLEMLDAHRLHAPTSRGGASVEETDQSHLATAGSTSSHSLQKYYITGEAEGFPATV
How it was run: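 After 5 days in hormone-depleted medium (charcoal-stripped serum, no phenol red), VM7Luc4E2 cells were seeded, incubated 24 h, then co-treated with compound and 0.1 nM (final) estradiol for 22 h before luminescence detection.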

[12] = qHTS assay to identify small molecule HDAC inhibitors (AID 1259364); also: nearly all actives have a fitted effect of over 45% in size; also: potency is read from the fitted curve at half-maximal effect
How it was run: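 Homogeneous cell-based luminescent assay of endogenous class I/II HDAC activity; HCT-116 cells, 2 h compound exposure, 30 min HDAC-Glo development at RT.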

[13] = qHTS assay to identify small molecule HDAC inhibitors - cell viability counter screen (AID 1259365)
How it was run: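 After overnight seeding at 1,500 cells per well, wild-type HCT-116 cultures took up compounds in DMSO for 2hr at 37 C. Viable cell content came from luminescence with CellTiter-Glo.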

[14] = A CellTox Green Cytotoxicity Assay to monitor cytotoxicity in HEK293 cells - 32 hour (AID 1224881); also: nearly all actives have a fitted effect of over 40% in size
How it was run: as §3

[15] = qHTS RealTime-Glo MT Cell Viability Assay in HEK293 cells - 8 hour (AID 1224887)
How it was run: as §1

[16] = qHTS assay to identify small molecule antagonists of the androgen receptor (AR) signaling pathway using the MDA cell line in the presence of 0.5 nM R1881 - cell viability counter screen (AID 1259242); also: nearly all actives have a fitted effect of over 45% in size; also: potency is read from the fitted curve at half-maximal effect
How it was run: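 Cytotoxicity toward MDA-kb2 cells is measured by CellTiter-Fluor live-cell protease fluorescence after 16 hr compound exposure at 37C in the presence of 0.5 nM R1881 stimulator.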

[17] = qHTS assay to identify small molecule agonists of the sonic hedgehog signaling (Shh) pathway - cell viability counter screen (AID 1259366); also: nearly all actives have a fitted effect of over 50% in size; also: potency is read from the fitted curve at half-maximal effect
How it was run: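 Same-well cytotoxicity read. Gli1-Luc reporter 3T3 cells; compounds 24hr, 37C/5% CO2; CellTiter-Fluor fluorescence.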

[18] = qHTS assay to identify small molecule antagonists of the sonic hedgehog signaling (Shh) pathway - cell viability counter screen (AID 1259367); also: nearly all actives have a fitted effect of over 55% in size; also: potency is read from the fitted curve at half-maximal effect
How it was run: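 Seed 3T3 Gli1-Luc cells at 2,000 per well; incubate 4 hr; add compound in DMSO, then conditioned medium; incubate at 37C with 5% CO2; add CellTiter-Fluor after 23 hr; read fluorescence 1 hr later.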

[19] = qHTS assay to identify small molecule phospholipidosis (PLD) inducers (AID 1259344; active = well fitted curve in the direction sought with a large enough effect; an effect the other way counts as inactive or inconclusive)
How it was run: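 Quantitative HTS in HepG2: compound plus LipidTOX Red dye for 24 h, paraformaldehyde fixation with Hoechst 33342, widefield high-content imaging; amiodarone as positive and DMSO as negative control.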

[20] = biological target: Androgen receptor (Homo sapiens) (UniProt P10275); test: qHTS assay to identify small molecule antagonists of the androgen receptor (AR) signaling pathway using the MDA cell line in the presence of 0.5 nM R1881 (AID 1259243); also: nearly all actives have a fitted effect of over 50% in size
Sequence of Androgen receptor (Homo sapiens) (P10275 whole entry, looked up): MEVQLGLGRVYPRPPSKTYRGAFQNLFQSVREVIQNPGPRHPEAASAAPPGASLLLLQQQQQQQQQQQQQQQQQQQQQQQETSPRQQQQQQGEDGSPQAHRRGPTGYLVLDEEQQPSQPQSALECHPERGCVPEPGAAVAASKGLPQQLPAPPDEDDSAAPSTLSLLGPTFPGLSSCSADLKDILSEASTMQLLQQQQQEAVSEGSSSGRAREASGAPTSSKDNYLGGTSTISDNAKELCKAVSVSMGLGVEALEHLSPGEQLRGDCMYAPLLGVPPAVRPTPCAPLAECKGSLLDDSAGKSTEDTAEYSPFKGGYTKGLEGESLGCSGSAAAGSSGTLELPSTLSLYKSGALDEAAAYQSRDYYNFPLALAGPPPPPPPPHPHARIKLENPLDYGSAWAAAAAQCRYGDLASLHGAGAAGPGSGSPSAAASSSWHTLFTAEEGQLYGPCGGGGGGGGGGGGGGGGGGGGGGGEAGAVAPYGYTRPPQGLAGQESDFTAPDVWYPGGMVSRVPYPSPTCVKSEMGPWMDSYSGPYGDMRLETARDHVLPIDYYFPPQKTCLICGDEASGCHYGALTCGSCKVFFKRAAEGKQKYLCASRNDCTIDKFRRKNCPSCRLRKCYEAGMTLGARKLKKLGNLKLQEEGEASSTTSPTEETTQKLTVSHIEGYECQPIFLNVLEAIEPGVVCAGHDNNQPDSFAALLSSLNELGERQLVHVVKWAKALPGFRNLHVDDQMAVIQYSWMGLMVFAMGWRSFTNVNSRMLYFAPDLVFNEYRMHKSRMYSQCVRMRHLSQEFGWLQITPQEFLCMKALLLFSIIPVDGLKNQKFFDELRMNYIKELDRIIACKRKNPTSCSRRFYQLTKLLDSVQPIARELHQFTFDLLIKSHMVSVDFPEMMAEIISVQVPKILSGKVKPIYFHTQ
How it was run: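 Steps: seed MDA-kb2 cells, incubate 5 hr at 37C; pin-transfer compounds in DMSO; add R1881 to 0.5 nM final; incubate 16 hr; add ONE-Glo, wait 30 min at room temperature; read luminescence.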
% is scaled to controls: 0 for no effect and ±100 for the full control effect.

COc1cc2c(N3CCN(C(=O)Nc4ccc(OC(C)C)cc4)CC3)ncnc2cc1OCCCN1CCCCC1
inactive: Potency [1] | Potency [2] | Potency [4] | Potency [5] | Potency [7] | Potency [8] | Potency [9] | Potency [10] | Potency [11] | Potency [12] | Potency [13]
active: Potency [3] 26.8 µM | Potency [6] 9.52 µM

NC(=O)Nc1ccc(Cl)cc1
inactive: Potency [1] | Potency [14] | Potency [4] | Potency [5] | Potency [6] | Potency [15] | Potency [7] | Potency [8] | Potency [10] | Potency [16] | Potency [11] | Potency [12] | Potency [13] | Potency [17] | Potency [18]

CCc1c2c(nc3ccc(OC(=O)N4CCC(N5CCCCC5)CC4)cc13)-c1cc3c(c(=O)n1C2)COC(=O)[C@]3(O)CC
inactive: Potency [1] | Potency [14] | Potency [4] | Potency [5] | Potency [15] | Potency [8] | Potency [9] | Potency [10] | Potency [16] | outcome [19] | Potency [12] | Potency [13] | Potency [18]
active: Potency [6] 2.68 µM | Potency [11] 23.7 µM

O=c1[nH]c2ccc(S(=O)CCN3CCC(Cc4ccc(F)cc4)CC3)cc2o1 (stereo unspecified)
inactive: Potency [1] | Potency [14] | Potency [3] | Potency [4] | Potency [7] | Potency [9] | Potency [10] | Potency [16] | Potency [12] | Potency [13] | Potency [17] | Potency [18]

COC(=O)[C@@H]1CC2=CC(=O)CC[C@]2(C)[C@@]23O[C@@H]2C[C@@]2(C)[C@@H](CC[C@@]24CCC(=O)O4)[C@H]13
inactive: Potency [1] | Potency [2] | Potency [3] | Potency [4] | Potency [5] | Potency [6] | Potency [15] | Potency [7] | Potency [8] | Potency [9] | Potency [10] | Potency [16] | Potency [11] | outcome [19] | Potency [12] | Potency [13] | Potency [17] | Potency [18]

Cc1cc(S(=O)(=O)O)ccc1N=Nc1c(O)ccc2ccccc12
inactive: Potency [1] | Potency [14] | Potency [3] | Potency [4] | Potency [6] | Potency [15] | Potency [7]
active: Potency [10] 34.4 µM | Potency [16] 48.6 µM | Potency [12] 0.686 µM | Potency [17] 27.3 µM | Potency [18] 27.3 µM

CCOC(=N)CC(=O)OCC
inactive: Potency [1] | Potency [14] | Potency [5] | Potency [6] | Potency [7] | Potency [8] | Potency [9] | Potency [10] | Potency [16] | Potency [12] | Potency [13] | Potency [17] | Potency [18]

N#C[C@@H]1C[C@@H]2C[C@@H]2N1C(=O)[C@@H](N)C12CC3CC(CC(O)(C3)C1)C2
inactive: Potency [1] | Potency [2] | Potency [3] | Potency [4] | Potency [5] | Potency [15] | Potency [8] | Potency [9] | Potency [10] | Potency [16] | PLD induction [19] -3.21% [at 7.66 µM] | Potency [12] | Potency [13] | Potency [17] | Potency [18]

O=C(C(=O)c1ccccc1)c1ccccc1
inactive: Potency [1] | Potency [3] | Potency [4] | Potency [5] | Potency [6] | Potency [15] | Potency [7] | Potency [8] | Potency [9] | Potency [10] | Potency [16] | Potency [12] | Potency [13] | Potency [17] | Potency [18]

CCn1cc(C(=O)O)c(=O)c2cc(F)c(N3CCNCC3)nc21
inactive: Potency [14] | Potency [2] | Potency [3] | Potency [4] | Potency [5] | Potency [6] | Potency [15] | Potency [7] | Potency [8] | Potency [9] | Potency [10] | Potency [16] | Potency [11] | outcome [19] | Potency [12] | Potency [13] | Potency [17] | Potency [18]

CC1(C)C2=CCCC(C)(C)[C@]23CC[C@H]1C3
inactive: Potency [4] | Potency [5] | Potency [6] | Potency [15] | Potency [7] | Potency [9] | Potency [10] | Potency [16] | Potency [20] | Potency [12] | Potency [13] | Potency [17] | Potency [18]
active: Potency [1] 24.5 µM | Potency [8] 34.7 µM

CC(C)CCCC(=O)O
inactive: Potency [14] | Potency [2] | Potency [3] | Potency [5] | Potency [6] | Potency [15] | Potency [7] | Potency [8] | Potency [9] | Potency [10] | Potency [16] | Potency [20] | Potency [11] | Potency [12] | Potency [13] | Potency [17] | Potency [18]

O=C(NCCCN1CCOCC1)c1ccc(Cl)cc1
inactive: Potency [14] | Potency [2] | Potency [3] | Potency [4] | Potency [5] | Potency [6] | Potency [15] | Potency [8] | Potency [9] | Potency [10] | Potency [16] | Potency [11] | outcome [19] | Potency [12] | Potency [13] | Potency [17] | Potency [18]

NC(=O)Cn1c(=O)cc(CCN2CCN(c3nccc4sccc34)CC2)c2ccc(F)cc21
inactive: Potency [14] | Potency [2] | Potency [3] | Potency [4] | Potency [9] | Potency [10] | Potency [16] | Potency [13]
active: Potency [8] 13.8 µM

CC(=O)OCC(=O)[C@H]1CC[C@H]2[C@@H]3CCC4=CC(=O)CC[C@]4(C)[C@H]3CC[C@]12C
active: Potency [1] 9.52 µM | Potency [8] 3.01 µM
inactive: Potency [2] | Potency [5] | Potency [9] | Potency [10] | Potency [16] | Potency [20] | Potency [11] | Potency [12] | Potency [13] | Potency [17] | Potency [18]

C=CC(C)(C)CC(=O)OC
active: Potency [6] 1.38 µM
inactive: Potency [14] | Potency [2] | Potency [3] | Potency [5] | Potency [7] | Potency [8] | Potency [9] | Potency [10] | Potency [16] | Potency [12] | Potency [13] | Potency [17] | Potency [18]

C/C=C(\C)C(=O)OCCC(C)CCC=C(C)C (stereo unspecified)
inactive: Potency [14] | Potency [2] | Potency [3] | Potency [4] | Potency [6] | Potency [15] | Potency [7] | Potency [8] | Potency [9] | Potency [10] | Potency [16] | Potency [12] | Potency [13] | Potency [17] | Potency [18]
